Compounds without any hit were thinned out: in the full panel of roughly 83,000, 20% have a hit.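 Values shown are percent growth following 48 h exposure of cells in 96-well plates to a single concentration of compound; below 10 was considered active.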 Unmarked numbers belong to inactive results. Calls of active or inactive are those of the source.
Legend:
Assay in all cases: NCI-60 one-dose screen, 48 h (100 = growth as untreated, 0 = no growth, -100 = all killed)
Settings in all cases: 10 µM unless noted
SK-MEL-2 melanoma = tested on: SK-MEL-2 melanoma
EKVX NSCLC = tested on: EKVX NSCLC
SN12C renal = tested on: SN12C renal
UO-31 renal = tested on: UO-31 renal
TK-10 renal = tested on: TK-10 renal
ACHN renal = tested on: ACHN renal
CAKI-1 renal = tested on: CAKI-1 renal
CCRF-CEM leukemia = tested on: CCRF-CEM leukemia
MOLT-4 leukemia = tested on: MOLT-4 leukemia
A498 renal = tested on: A498 renal

Row | SMILES | growth (SK-MEL-2 melanoma) | growth (EKVX NSCLC) [%] | growth (SN12C renal) | growth (UO-31 renal) | growth (TK-10 renal) | growth (ACHN renal) | growth (CAKI-1 renal) | growth (CCRF-CEM leukemia) | growth (MOLT-4 leukemia) | growth (A498 renal)
1 | CN1CCN(Cc2ccc(NC(=O)c3cncc(C#Cc4cncn5ccnc45)c3)cc2C(F)(F)F)CC1 | 24.2% | 86.6 | 31.3% | 44% | 94.2% | 37.8% | 89.2% | 36% | 82.9% | –
2 | COc1cc(C(=O)/C=C/c2cccnc2Nc2ccc(Cl)cc2)cc(OC)c1OC | -65% (active) | 23.7 | -58.7% (active) | -99.3% (active) | -68.5% (active) | -97.1% (active) | -6.13% (active) | -10.8% (active) | -6.63% (active) | –
3 | CCOC(=O)c1cc(C(=O)c2ccc(O)c(O)c2)n2ccc(-c3ccn4c(C(=O)c5ccc(O)c(O)c5)cc(C(=O)OCC)c4c3)cc12 | 103% | 94.9 | 94.7% | 63.4% | 83.3% | 97.4% | – | 84.5% | 63.3% | 96.6%
4 | CC(=O)c1cc2c(N)c(C(=O)Nc3cccc(F)c3C)sc2nc1C | 68.5% | 95.7 | 95.1% | 91.2% | 100% | 89.4% | – | 86.7% | 79.1% | 43%
5 | CN(C)c1ccc(NC(=O)c2ccc(/C=C/C(=O)c3ncc[nH]3)cc2)cc1 | 92% | 73 | 44.9% | 37.9% | 74% | 71.4% | – | 4.98% (active) | 27.1% | 94.1%
6 | CCc1nc(N)nc(N)c1C#CC(C)c1cc(-c2ccnc(C)c2)c2oc(C)nc2c1 (stereo unspecified) | 30.1% | 19.2 | 6.91% (active) | 9.81% (active) | 25.2% | 9.82% (active) | – | 0.474% (active) | 1.69% (active) | 10.8%
7 | Cc1cc(N2CCCC2)nc(NC2CCCC(Nc3ccnc4cc(Cl)ccc34)C2)n1 (stereo unspecified) | -87.5% (active) | 11.1 | -49.4% (active) | -93.3% (active) | -74.5% (active) | -98% (active) | – | -22.2% (active) | -20.8% (active) | -18.4% (active)
8 | O=C(Cc1ccc(/C=C/C(=O)c2ncc[nH]2)cc1)Nc1ccc(F)cc1 | 79.1% | 34.8 | 17.4% | 17.2% | 35.9% | 46.4% | – | 2.63% (active) | 14.7% | 66.9%
9 | CC1=C[C@H]2c3c(c(O)c(O)c4oc(-c5ccccc5)cc(=O)c34)[C@H](c3cc(O)c(O)c4oc(-c5ccccc5)cc(=O)c34)[C@H]2C(C)(C)C1 | -3.08% (active) | 14.5 | 1.79% (active) | -50.2% (active) | 28.4% | 2.25% (active) | -27% (active) | 4.65% (active) | 5.24% (active) | –
10 | CN1CCN(CCCOc2cccc3nc(Nc4ccc(Cl)c(F)c4)ccc23)CC1 | 83.7% | 61.7 | 63.7% | 22.5% | 88.4% | 10.5% | – | 19.3% | -22% (active) | 55.4%
11 | O=c1ccccc(-c2ccc(-c3ccco3)cc2)c1O | 19.9% | 11.8 | 11.3% | -12.2% (active) | 33.5% | 9.23% (active) | – | 5.03% (active) | 7.73% (active) | 39%
12 | NC(=O)c1cc(I)ccc1NC(=O)/C=C/c1ccccc1Cl | 75.1% | 28 | 40.7% | 30.6% | 62.3% | 56.2% | – | -19.6% (active) | 10.4% | 62.4%
13 | CCCCN(CCCC)CCCn1c(-c2ccccc2)ccc1-c1ccccc1 | 93.5% | 49.6 | 70.7% | 56.9% | 83.1% | 62.9% | – | 44.3% | 55% | 59.3%
14 | Clc1ccc2c(NCCCNc3nc(-n4ccnc4)nc4ccccc34)ccnc2c1 | 103% | 70.3 | 84.4% | 78.8% | 102% | 97.7% | – | 75.2% | 68% | 78.2%
15 | CN(C)C(=S)N=Nc1c(O)[nH]c2ccccc12 | -12.6% (active) | 14.8 | 25.1% | -19.1% (active) | 28.9% | 16.9% | – | -11.6% (active) | -12.4% (active) | 1.31% (active)
16 | Clc1ccc2c(NCCNc3nc(N4CCOCC4)nc4ccccc34)ccnc2c1 | -42.9% (active) | 31.1 | 0.0194% (active) | -89% (active) | -88.6% (active) | -44.2% (active) | – | -8.56% (active) | 11.7% | -12.8% (active)
17 | CCc1nc(N)nc(N)c1C#CC(C)c1ccc(-c2ccncc2)cc1Cl (stereo unspecified) | 33.3% | 25 | 18.4% | 10.9% | 18.8% | 14.1% | – | 10.9% | 10.2% | 22.7%
18 | CN(C)[C@@H]1C(=O)C(C(=O)NCc2nc3[nH]cnc(=S)c3[nH]2)=C(O)[C@@]2(O)C(=O)C3=C(O)c4c(O)cccc4[C@@](C)(O)[C@H]3C[C@@H]12 | 13.1% | 88.8 | 87.8% | 47.4% | 22.7% | 74% | – | 14.1% | 12.9% | 101%
19 | O=Nc1c(O)c(Cl)cc2ccccc12 | 93.4% | 111 | 82.6% | 64.3% | 66.3% | 65.3% | – | 39.4% | 45.7% | 77.2%
20 | CN1CCN(c2nc(NCCCNc3ccnc4cc(Cl)ccc34)c3ccccc3n2)CC1 | 80.7% | 77.3 | 57.2% | 37.3% | 116% | 50% | – | 18.6% | 18.6% | 72.1%
21 | Cc1cc(N2CCOCC2)nc(N[C@@H]2CCC[C@H](Nc3ccnc4cc(Cl)ccc34)C2)n1 | -71.5% (active) | 49.9 | 22.7% | -84.5% (active) | -68.7% (active) | -61.7% (active) | – | -10.4% (active) | 2.9% (active) | 35.1%
22 | O=[N+]([O-])c1cnc(N2CCN(CC3CC3)CC2)nc1N1CCN(CC2CC2)CC1 | 98.5% | 86.5 | 98.2% | 80.2% | 102% | 104% | – | 106% | 103% | 86.6%
23 | COc1cccc(C2=NN3C(C2)c2cc(Br)cc(OC)c2OC32CCN(Cc3ccccc3)CC2)c1 (stereo unspecified) | 102% | 94.8 | 98.7% | 85.3% | 108% | 102% | – | 109% | 106% | 104%
24 | COc1ccc(NC(=O)c2ccc(/C=C/C(=O)c3ncc[nH]3)cc2)cc1 | 97.6% | 79.8 | 70.8% | 48.4% | 88.8% | 86.3% | – | 29.1% | 62.4% | 86.8%
25 | COc1ccc(/C=C2\Oc3cc(OCCCCN4CCCC4)ccc3C2=O)cc1 | 98.9% | 91.5 | 90.3% | 68% | 98.1% | 95.5% | 95% | 13.8% | 42.7% | –
26 | CCNC(=O)Oc1ccc(/C(=C(\C)c2ccc(Cl)cc2)c2ccc(OCCN(CC)CC)cc2)cc1 | 38.1% | 60.1 | 66.1% | 25.8% | 80.4% | 71.3% | – | 16.4% | 7.99% (active) | 85.5%
27 | CCN1CCN(c2nc(NCCCNc3ccnc4cc(Cl)ccc34)c3ccccc3n2)CC1 | -10.5% (active) | 63.1 | 48.2% | -5.29% (active) | 42.3% | 5.28% (active) | – | 12.2% | 13.6% | 81%
28 | Cc1ccc(C(SCC(N)C(=O)O)(c2ccccc2)c2ccc(C)cc2)cc1 (stereo unspecified) | -24.4% (active) | 43.1 | 29.9% | 38.6% | 60.7% | 56.3% | – | 6.28% (active) | 13.8% | 29%
29 | CCCCCC(=O)Oc1ccc(/C(=C(\C)c2ccc(OC)cc2)c2ccc(OCCN3CCCCC3)cc2)cc1 | 64.7% | 58.5 | 73.8% | 56.2% | 92.7% | 74.4% | – | 56.7% | 25.1% | 92.3%
